Screens deposited in PubChem BioAssay by National Center for Advancing Translational Sciences (NCATS).
This is a sample that favours compounds with a hit; in the whole collection about 6.5% have one here.
Vaccinia Venus – qHTS for Stage-Specific Inhibitors of Vaccinia Orthopoxvirus: Venus Reporter Primary qHTS; Potency, µM (highest dose often 36.5 µM), for inactives: top-dose activity change, negative = inhibition, hits mostly inhibitors; hit rate 0.46% among 330,000; Vaccinia virus Venus reporter expression, fluorescence; calls by dose curve; tested in A549 cells; further: potency means the concentration at half of the fitted maximal effect; nearly all actives have a fitted effect of over 30% in size
FMDV antiviral – High Throughput Screening for Foot and Mouth Disease Virus Antivirals; Potency, µM (doses to about 57.9 µM), without a hit: at the top dose activity change, negative = inhibition, usual class: inhibitors; AID 1159524, 2015; FMDV antiviral cell-based qHTS; hit rate 1.2% among 410,000; calls by dose curve; tested in HEK293T cells; further: read-out not given here; potency means the concentration at half of the fitted maximal effect; nearly all actives have a fitted effect of over 45% in size
MARV entry inh – qHTS for inhibitors of binding or entry into cells for Marburg Virus. hit rate 1.8% among 300,000. Marburg virus pseudotyped entry inhibition, cell reporter. Potency, µM (doses to about 37.8 µM), without a hit: at the top dose activity change, negative = inhibition, most hits filed as inhibitors; calls by dose curve; tested in HEK293 cells; further: potency means the concentration at half of the fitted maximal effect
HCMV antiviral – qHTS Assay for inhibitors of the human cytomegalovirus (HCMV) | hit rate 4.5% among 410,000 | HFF cells, HCMV-luciferase reporter, 72 h; stronger effect = lower value | activity change, negative = inhibition, % at 57.5 µM; in the data active means activity change below about -60%; inconclusive means no clear call, values can overlap the other calls; inactive means above about -39%
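Human foreskin fibroblasts infected with luciferase-reporter HCMV at MOI 1 PFU/cell, compounds at two doses. Luciferase measured 72 h post infection; normalized to buffer-only basal and Salinomycin (10uM) controls.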
VACV mCherry inh – qHTS for Stage-Specific Inhibitors of Vaccinia Orthopoxvirus: mCherry Reporter Primary qHTS | Vaccinia virus mCherry reporter infection, fluorescence | Potency, µM (series often up to 36.5 µM), without a hit: at the highest dose activity change, negative = inhibition, actives largely listed as inhibitors | hit rate 0.63% among 310,000 | AID 720579, 2013; calls by dose curve; tested in A549 cells; further: potency means the concentration at half of the fitted maximal effect; nearly all actives have a fitted effect of over 35% in size
LASV entry inh – qHTS for Inhibitors of binding or entry into cells for Lassa Virus; Lassa virus pseudotype entry inhibition, cell reporter; Potency, µM (titrated, usually from 37.9 µM), for the others: top-dose activity change, negative = inhibition, usual class: inhibitors; hit rate 1.2% among 300,000; AID 540256, 2011; calls by dose curve; tested in HEK293 cells; further: potency means the concentration at half of the fitted maximal effect; nearly all actives have a fitted effect of over 50% in size
* hit, by the source's call; i = inactive; u = inconclusive; x = not tested or not shown; ! = not active in a repeat; [ ] = another dose, or the depositor's remark. On the % scale 0 is the no-effect control and ±100 the full control effect.

SMILES	Vaccinia Venus	FMDV antiviral	MARV entry inh	HCMV antiviral	VACV mCherry inh	LASV entry inh
O=C(CNc1ccc(F)cc1)N/N=C/c1c(O)ccc2ccccc12	x	9.9%	x	-97.3*	x	x
O=C(O)CCCCCN1C(=O)C2CCCCC2C1=O (stereo unspecified)	x	3.98µM*	5.0%	12.7	x	u
CCOC(=O)N1CCN(c2nc(-c3ccco3)cc(C(F)(F)F)n2)CC1	0.2%	u	7.3%	-61.7*	-16.0%	1.7%
O=C(NCC(c1ccco1)N1CCCC1)c1ccc(Cl)c(S(=O)(=O)N2CCc3ccccc32)c1 (stereo unspecified)	u	u	11.2µM*	u	u	u
COc1ccc(OC)c(-c2cc(Cl)c3c(c2)CC(CNC(=O)c2cccnc2SC)O3)c1 (stereo unspecified)	-13.0%	-2.9%	x	x	-14.7%	x
O=C(c1ccc(C(F)(F)F)cc1)N1CCC(c2noc(-c3ccc(S(=O)(=O)N4CCCC4)cc3)n2)CC1	u	u	0.8%[46.1 µM]	-10.0	u	u
c1ccc(-c2nc(N3CCCCCC3)c3ccccc3n2)nc1	5.01µM*	25.1µM*	u	-99.0*	x	3.98µM*
Cc1ccc(CNC(=O)C2CCN(c3nc4ccccc4n(C)c3=O)CC2)cc1	2.0%	-9.9%	11.7%[46.1 µM]	-1.6	6.1%	-22.6%[46.1 µM]
Cc1ccc(OCC(=O)Nc2cccc(C(=O)OCc3cc(=O)n4nc(C)sc4n3)c2)cc1	-4.6%[7.34 µM]	12.6µM*	x	4.0	-6.5%[7.34 µM]	u
C[C@H](c1ccccc1)N1C[C@@H](COCc2ccccc2)Oc2cccc(Oc3ccc(F)cc3)c2S1(=O)=O	x	x	x	u	x	3.53µM*
COc1ccc2c(c1OC)CN1CCc3cc4c(cc3[C@H]1C2)OCO4	-3.6%	u	x	x	u	x
COc1ccc(C)cc1-n1c(C)cc(C=O)c1C	-4.6%	-3.7%	-9.8%[46.1 µM]	u	-8.0%	-16.3%
CCN(C(=O)C1CCN(c2nc(-c3ccc(OC)cc3)no2)CC1)c1ccc(OC)cc1	u	u	x	-73.0*	-14.2%	x
COc1ccc(NC(=O)CSc2nc3c(oc4ccccc43)c(=O)n2Cc2ccco2)cc1Cl	-7.7%[7.34 µM]	7.1%	u	-97.8*	-3.2%[7.34 µM]	x
COc1ccc(OCc2cc(-c3ccc(Cl)cc3)no2)cc1	-10.7%	13.2%	-7.5%[46.1 µM]	-36.6	-1.7%	16.3%[46.1 µM]
Cc1ccccc1Cn1cnc2c(cnn2C(C)(C)C)c1=O	-18.9%	0.0%	-4.9%	6.0	x	u
CSc1ccccc1NC(=O)c1cc(S(=O)(=O)N(C)C)ccc1N1CCCC1	-10.9%	-24.6%	-2.3%	-31.4	-11.4%	-9.7%
CC(C)(C)OC(=O)[C@H](Cc1ccccc1)NC(=O)c1nc[nH]c1C(=O)N[C@@H](Cc1ccccc1)C(=O)OC(C)(C)C	u	u	x	-68.2*	u	x
COc1cccc(NC(=O)Nc2ccc3c(c2)nc(C)n3C)c1	-24.6%	-39.6%	u	44.9	-14.9%	u
Cc1ccc(C(=O)Nc2sc3c(c2C(=O)O)CCCC3)o1	x	21.9%	x	-61.8*	x	x
Cn1ccnc1SCC(=O)Nc1cc(Cl)ccc1Cl	9.0%	45.6%	u	8.4	8.7%	0.3%[46.1 µM]
Cc1cc2c(c(-c3ccc4nc(C)ccc4c3)c1)OC(CNC(=O)Cc1ccn(C)c1)C2 (stereo unspecified)	-15.0%	5.4%	x	x	-24.6%	x
COc1cccc(-c2cn3c(n2)sc2cc(C(=O)NCCc4ccc(OC)c(OC)c4)ccc23)c1	-12.2%	-3.0%	x	x	-20.4%	1.8%[46.1 µM]
CN(C)CCCn1c(SCC(=O)Nc2nc(-c3cccc(Br)c3)cs2)nc2ccccc2c1=O	-9.1%	-13.4%	11.2µM*	u	-12.7%	u
COc1ccc(-c2coc3c(C(=O)Nc4cccnc4)cccc23)c(C)c1	-21.5%	20µM*	x	u	8.9%	x
SMILES	Vaccinia Venus	FMDV antiviral	MARV entry inh	HCMV antiviral	VACV mCherry inh	LASV entry inh
OCC1OC(n2cnc3c(=S)nc[nH]c32)CC1O (stereo unspecified)	-12.2%	-8.7%	-16.2%	30.9	i	-2.7%[46.1 µM]
COc1ccc(S(=O)(=O)N(C)CC(=O)N2CCN(c3ccccc3)CC2)cc1	-8.0%	-20.4%	u	-3.2	-11.8%	x
CCOC(=O)C1(c2ccccc2)CCN(CCC(C#N)(c2ccccc2)c2ccccc2)CC1	-17.5%	u	x	-85.7*	-5.0%	x
COc1ccc(-c2cc(C(=O)Nc3cccc(O)c3)no2)cc1	x	20µM*	x	-10.9	x	x
Cc1ccc(N=C2NC(=O)CS2)c(C)c1	-17.3%	0.0%	-2.8%	-10.4	x	5.1%
Cc1cc2cc(C(c3nnnn3C3CCCC3)N(Cc3cccnc3)Cc3ccco3)c(=O)[nH]c2cc1C (stereo unspecified)	-21.2%	u	4.11µM*	-66.5*	-10.1%	u
CCc1ccccc1N1C(=O)N(CC(=O)c2ccc(OC)cc2)c2ccccc2S1(=O)=O	-1.4%	-12.4%	x	6.6	14.0%	-17.8%[46.1 µM]
CCNC(=O)[C@@H]1[C@@H](CO)[C@@H]2Cn3c(cccc3=O)[C@@H]2N1Cc1cccc(F)c1	x	x	x	16.8	x	x
COc1ccc(-c2cc(=Nc3c(C)n(C)n(-c4ccccc4)c3=O)c3ccccc3o2)cc1	-24.4%	-4.1%	u	89.0	-2.3%	7.2%[46.1 µM]
Cc1oc(-c2ccc(C(=O)NCc3ccccc3)cc2)nc1CS(=O)(=O)c1ccccc1	-29.1%	u	x	-0.5	-26.6%	-1.6%[46.1 µM]
C(=Nc1ccc2ccccc2n1)c1cccnc1	-12.1%	x	x	x	29.4%	x
O=C(O)CC(NC(=O)C1c2ccccc2Oc2ccccc21)c1ccc(Cl)cc1 (stereo unspecified)	x	-16.9%	x	-88.2*	x	x
CCOC(=O)[C@]12Cc3cc(OC)ccc3[C@H]1N(CC(=O)OC)C(=O)c1cc(OC)ccc12	0.1%	14.1µM*	x	-106.9*	13.3%	x
CN1/C(=C\C=N\NC(=O)c2ccc(O)cc2)C(C)(C)c2ccccc21	38.0%	28.2µM*	u	-90.3*	i	u
Cc1ccc(-c2ccc(CN3C(C(C)C)C(=O)N(Cc4cn(CC5CCCCC5)nn4)CCS3(=O)=O)cc2)cc1 (stereo unspecified)	u	-22.1%	x	17.8	-9.8%	u
O=S(=O)(c1cccc(Cl)c1)c1nnn2c1nc(NC1CCCC1)c1sccc12	-17.8%	-3.4%	x	-22.8	-11.1%	-0.1%[46.1 µM]
c1ccc(-c2nc3ccccc3[nH]2)nc1	3.3%	-8.7%	-32.0%	5.1	-9.2%	u
Cc1ccc(S(=O)(=O)N(C)C)cc1-n1c(SCC(=O)Nc2ccccc2)nc2ccccc2c1=O	-4.0%	-21.3%	u	-71.8*	-13.7%	u
COc1ccccc1-c1cc(C(=O)NCc2ccccc2)c2c(-c3ccc(C)cc3)[nH]nc2n1	-10.0%	-18.6%	x	-13.7	-12.6%	-21.8%[46.1 µM]
O=C(Nc1ccc(Cl)c(Cl)c1)Nc1nnc(CSc2ccccc2)s1	-24.5%	u	10µM*	-99.4*	-19.4%	3.55µM*
